{"source": "the supplement of paper PMC10681739", "data": [{"molecular_target": "T1, ETS1 (UniProt P14921)", "T1 sequence": "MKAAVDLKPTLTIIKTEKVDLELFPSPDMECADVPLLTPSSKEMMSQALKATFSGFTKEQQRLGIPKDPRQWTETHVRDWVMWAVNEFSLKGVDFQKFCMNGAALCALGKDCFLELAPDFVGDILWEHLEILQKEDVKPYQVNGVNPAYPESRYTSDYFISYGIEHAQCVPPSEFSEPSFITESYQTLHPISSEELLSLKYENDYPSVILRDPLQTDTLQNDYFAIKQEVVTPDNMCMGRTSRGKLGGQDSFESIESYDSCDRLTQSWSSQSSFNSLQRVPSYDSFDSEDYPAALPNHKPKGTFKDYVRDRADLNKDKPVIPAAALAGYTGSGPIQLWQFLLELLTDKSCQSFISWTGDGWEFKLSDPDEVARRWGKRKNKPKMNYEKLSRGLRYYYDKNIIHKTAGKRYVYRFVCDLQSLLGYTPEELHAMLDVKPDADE", "assay": "ETS1 binding intensity (PBM fluorescence), ETS1 alone (arbitrary fluorescence units); higher = stronger binding", "details": "ETS1 concentration 1 nM; RUNX1 concentration 0 nM", "values": [{"sequence": "GCCCAGGCAGGAAGCCAGGCGCCCACAGGTTGGCAG", "ETS1 binding intensity": 990}, {"sequence": "GCAGCATTTCCTGACTTCTTCGCCCCTGTGGTTGCA", "ETS1 binding intensity": 440}, {"sequence": "CAGAAACATCCCTCCTGCCGCCGCTTTGTGGTACCA", "ETS1 binding intensity": 378}, {"sequence": "GTTATTCTCCCCTTCCTGTGGTGTGTTTTGATGGTA", "ETS1 binding intensity": 702}, {"sequence": "ACAGGAAATGTTAGAGGTTGAGTTAGCGGTTATGAG", "ETS1 binding intensity": 1620}, {"sequence": "TGCCGGGCCCCGGATGTCACCGCAGCCGCCATCTTA", "ETS1 binding intensity": 2460}, {"sequence": "CGAAACGCGTTCCCCGGAAACCGCGCCCGGCTCCGA", "ETS1 binding intensity": 1810}, {"sequence": "CACCTAAAGCCATTGGGATGTGGTTTCTCTTTTTCA", "ETS1 binding intensity": 388}, {"sequence": "CTCGCCCCATTTCCCGTAAATATCAGCCACAGACCA", "ETS1 binding intensity": 546}, {"sequence": "GGATGAACAGGAAGCTAAAGTAAATACCACAGTGAC", "ETS1 binding intensity": 1710}, {"sequence": "GCAACTGAACAGGAAACTAAAAAACCACAACACTTA", "ETS1 binding intensity": 1400}, {"sequence": "AGCTGAGAGCCTGCCGGAAGCCACAGCTTCTTCTCG", "ETS1 binding intensity": 4180}, {"sequence": "GATGCTTGTTCAGGATGCGGTTTCTTGCAGCAAGTT", "ETS1 binding intensity": 674}, {"sequence": "AACAACAGGATGCTCTCTAGTCTAACAGTGGTAACA", "ETS1 binding intensity": 847}, {"sequence": "AGAAGCTGCAGTCCCGGAAGCGGTTTTAGGGGGCCG", "ETS1 binding intensity": 4220}, {"sequence": "CCCCGCGGAACTCTGGCACAGTCAGCTGACCGCAGA", "ETS1 binding intensity": 424}, {"sequence": "GTGGTCGGGAGGGGAAGTGAGGCGGTTACCTCGGCG", "ETS1 binding intensity": 684}, {"sequence": "CCTGTCCGGAAGTCCTGAGAGGGAATCGCCCGCAAA", "ETS1 binding intensity": 2300}, {"sequence": "CTGCTGACCAAAACAGGATGTGGTCTACACAAAGTG", "ETS1 binding intensity": 10300}, {"sequence": "AGGGTTACAATTTCCGTAAACCACAGAAGCAGCAGA", "ETS1 binding intensity": 550}, {"sequence": "GCTGACCCGGAAGCGCTCGTGACCACCATCTCCGAC", "ETS1 binding intensity": 1760}, {"sequence": "TGCATGCAACAGGAAGTGGGGTGTGGTTTGTTCTGG", "ETS1 binding intensity": 11600}, {"sequence": "GATCCCCCTCCTCCATCCTGTGGCTTCGGGTTGCCG", "ETS1 binding intensity": 482}, {"sequence": "GGCAGCAAGAAAGGAAATAGTGTGGTTGGGTGGAGA", "ETS1 binding intensity": 1050}, {"sequence": "GAGTCGCTTCCGCTCCCGCCCCGCTCTGTGGCGTAG", "ETS1 binding intensity": 1180}, {"sequence": "GCACTCGGATGTTGGCCGTAGTTGTGGTTATAGTTG", "ETS1 binding intensity": 464}, {"sequence": "TGGATGGCAAGCAACGGAAACCGCAAACAGGGCTGT", "ETS1 binding intensity": 1700}, {"sequence": "GACTGGACAACTTCCTGGTGGAAAACCGCGACTCTT", "ETS1 binding intensity": 637}, {"sequence": "TGCCACCTGCTTCCTGCCTGTGTAGCCACAAGGGAC", "ETS1 binding intensity": 783}, {"sequence": "AGCTTTCCTTTTCCGGTTGCGGCGCCGCGCGTTGAT", "ETS1 binding intensity": 1800}, {"sequence": "ACAGAGAAGCTTCCTATTGTGGGATTCACCACCACC", "ETS1 binding intensity": 623}, {"sequence": "GGTGGCAACATCCTGGGGAGGGGAACCCACAGGGGA", "ETS1 binding intensity": 364}, {"sequence": "GGACGCCGCCGGAAGCGCGACCCGCACTCCCGGTAG", "ETS1 binding intensity": 3650}, {"sequence": "GAGGGGAGGATGTCTGAGCTTTTAATTGTGGTTTCA", "ETS1 binding intensity": 370}, {"sequence": "AACGACAAACCGGAAGTATGGTTTGCCGCCTGAAGC", "ETS1 binding intensity": 17000}, {"sequence": "CGGCCTCTTCCGGTCACCTGGCCCGTCGCGGTCCCG", "ETS1 binding intensity": 1800}, {"sequence": "GGGTCCTTCCGGGTTTTGTGTCGAATCTGCGGCGGC", "ETS1 binding intensity": 486}, {"sequence": "GCACACCGGAACTCACACCTGAAACCACAGAACCAA", "ETS1 binding intensity": 868}, {"sequence": "CCTGGGCAAGGCCGGATGCCTGTGGCTTCCAGGCTG", "ETS1 binding intensity": 2880}, {"sequence": "GTTGGGAGGCGCACATCCGGCGGTTACCCGGTGCTT", "ETS1 binding intensity": 2360}]}, {"molecular_target": "RUNX1 (UniProt Q01196)", "sequence (Q01196 whole entry)": "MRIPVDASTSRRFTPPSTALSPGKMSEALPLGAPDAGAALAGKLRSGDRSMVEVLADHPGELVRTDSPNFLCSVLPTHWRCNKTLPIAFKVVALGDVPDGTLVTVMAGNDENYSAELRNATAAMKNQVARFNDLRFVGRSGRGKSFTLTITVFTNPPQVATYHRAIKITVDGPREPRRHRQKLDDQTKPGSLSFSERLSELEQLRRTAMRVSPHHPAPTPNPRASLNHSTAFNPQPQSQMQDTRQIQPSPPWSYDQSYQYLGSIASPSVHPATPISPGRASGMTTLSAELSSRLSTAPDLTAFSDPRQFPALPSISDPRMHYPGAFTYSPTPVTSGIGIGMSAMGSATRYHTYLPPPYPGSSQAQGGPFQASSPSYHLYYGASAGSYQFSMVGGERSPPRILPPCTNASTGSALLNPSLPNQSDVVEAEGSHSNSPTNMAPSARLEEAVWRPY", "assay": "RUNX1 binding intensity (PBM fluorescence), RUNX1 alone (arbitrary fluorescence units); higher = stronger binding", "details": "RUNX1 concentration 2 nM; ETS1 concentration 0 nM", "protocol": "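Cooperative gcPBM on 36-bp genomic probes with neighbouring ETS1 and RUNX1 sites. Recombinant human RUNX1 (2 nM) was incubated alone or with ETS1 (25 nM) and detected with anti-RUNX1 antibody plus Alexa488 secondary. Values are medians over 4 replicate spots; the RUNX1+ETS1 data were normalised to the RUNX1-only data. The probes sit in constant array flanks that are not printed.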", "values": [{"sequence": "GCCCAGGCAGGAAGCCAGGCGCCCACAGGTTGGCAG", "RUNX1 binding intensity": 643}, {"sequence": "GCAGCATTTCCTGACTTCTTCGCCCCTGTGGTTGCA", "RUNX1 binding intensity": 850}, {"sequence": "CAGAAACATCCCTCCTGCCGCCGCTTTGTGGTACCA", "RUNX1 binding intensity": 983}, {"sequence": "GTTATTCTCCCCTTCCTGTGGTGTGTTTTGATGGTA", "RUNX1 binding intensity": 1120}, {"sequence": "ACAGGAAATGTTAGAGGTTGAGTTAGCGGTTATGAG", "RUNX1 binding intensity": 833}, {"sequence": "TGCCGGGCCCCGGATGTCACCGCAGCCGCCATCTTA", "RUNX1 binding intensity": 968}, {"sequence": "CGAAACGCGTTCCCCGGAAACCGCGCCCGGCTCCGA", "RUNX1 binding intensity": 763}, {"sequence": "CACCTAAAGCCATTGGGATGTGGTTTCTCTTTTTCA", "RUNX1 binding intensity": 1040}, {"sequence": "CTCGCCCCATTTCCCGTAAATATCAGCCACAGACCA", "RUNX1 binding intensity": 1350}, {"sequence": "GGATGAACAGGAAGCTAAAGTAAATACCACAGTGAC", "RUNX1 binding intensity": 764}, {"sequence": "GCAACTGAACAGGAAACTAAAAAACCACAACACTTA", "RUNX1 binding intensity": 1900}, {"sequence": "AGCTGAGAGCCTGCCGGAAGCCACAGCTTCTTCTCG", "RUNX1 binding intensity": 801}, {"sequence": "GATGCTTGTTCAGGATGCGGTTTCTTGCAGCAAGTT", "RUNX1 binding intensity": 3420}, {"sequence": "AACAACAGGATGCTCTCTAGTCTAACAGTGGTAACA", "RUNX1 binding intensity": 866}, {"sequence": "AGAAGCTGCAGTCCCGGAAGCGGTTTTAGGGGGCCG", "RUNX1 binding intensity": 725}, {"sequence": "CCCCGCGGAACTCTGGCACAGTCAGCTGACCGCAGA", "RUNX1 binding intensity": 1600}, {"sequence": "GTGGTCGGGAGGGGAAGTGAGGCGGTTACCTCGGCG", "RUNX1 binding intensity": 790}, {"sequence": "CCTGTCCGGAAGTCCTGAGAGGGAATCGCCCGCAAA", "RUNX1 binding intensity": 963}, {"sequence": "CTGCTGACCAAAACAGGATGTGGTCTACACAAAGTG", "RUNX1 binding intensity": 800}, {"sequence": "AGGGTTACAATTTCCGTAAACCACAGAAGCAGCAGA", "RUNX1 binding intensity": 1450}, {"sequence": "GCTGACCCGGAAGCGCTCGTGACCACCATCTCCGAC", "RUNX1 binding intensity": 912}, {"sequence": "TGCATGCAACAGGAAGTGGGGTGTGGTTTGTTCTGG", "RUNX1 binding intensity": 760}, {"sequence": "GATCCCCCTCCTCCATCCTGTGGCTTCGGGTTGCCG", "RUNX1 binding intensity": 819}, {"sequence": "GGCAGCAAGAAAGGAAATAGTGTGGTTGGGTGGAGA", "RUNX1 binding intensity": 846}, {"sequence": "GAGTCGCTTCCGCTCCCGCCCCGCTCTGTGGCGTAG", "RUNX1 binding intensity": 748}, {"sequence": "GCACTCGGATGTTGGCCGTAGTTGTGGTTATAGTTG", "RUNX1 binding intensity": 1010}, {"sequence": "TGGATGGCAAGCAACGGAAACCGCAAACAGGGCTGT", "RUNX1 binding intensity": 15600}, {"sequence": "GACTGGACAACTTCCTGGTGGAAAACCGCGACTCTT", "RUNX1 binding intensity": 1050}, {"sequence": "TGCCACCTGCTTCCTGCCTGTGTAGCCACAAGGGAC", "RUNX1 binding intensity": 910}, {"sequence": "AGCTTTCCTTTTCCGGTTGCGGCGCCGCGCGTTGAT", "RUNX1 binding intensity": 926}, {"sequence": "ACAGAGAAGCTTCCTATTGTGGGATTCACCACCACC", "RUNX1 binding intensity": 735}, {"sequence": "GGTGGCAACATCCTGGGGAGGGGAACCCACAGGGGA", "RUNX1 binding intensity": 835}, {"sequence": "GGACGCCGCCGGAAGCGCGACCCGCACTCCCGGTAG", "RUNX1 binding intensity": 794}, {"sequence": "GAGGGGAGGATGTCTGAGCTTTTAATTGTGGTTTCA", "RUNX1 binding intensity": 870}, {"sequence": "AACGACAAACCGGAAGTATGGTTTGCCGCCTGAAGC", "RUNX1 binding intensity": 754}, {"sequence": "CGGCCTCTTCCGGTCACCTGGCCCGTCGCGGTCCCG", "RUNX1 binding intensity": 1040}, {"sequence": "GGGTCCTTCCGGGTTTTGTGTCGAATCTGCGGCGGC", "RUNX1 binding intensity": 784}, {"sequence": "GCACACCGGAACTCACACCTGAAACCACAGAACCAA", "RUNX1 binding intensity": 2180}, {"sequence": "CCTGGGCAAGGCCGGATGCCTGTGGCTTCCAGGCTG", "RUNX1 binding intensity": 685}, {"sequence": "GTTGGGAGGCGCACATCCGGCGGTTACCCGGTGCTT", "RUNX1 binding intensity": 785}]}]}
